# Experimental data as given in PubChem BioAssay AID1159580 (chemical genetic matrix, 2015).
# Hit rate of the full screen: of about 5,500 compounds, about 2,000 (36%) were called active. Not shown: some 18% with an inconclusive outcome. The list shows a part of the results. Unmarked numbers belong to inactive results. Cut-off read from the data, not from the text of the source: active = normalized growth mostly below about 0.91 (no sharp cut-off); inconclusive = no clear call, values can overlap the other calls; inactive = mostly above about 0.92.
# Experiment: chemical genetic growth profiling, strain panel (AID 1159580);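 note: tested at 20 µM; growth read once vehicle control cultures reached saturation at 30 °C; 1 = growth at the plate median or of vehicle wells; lower values mean less growth of the strain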
# Conditions: growth OD
# [1] = S. cerevisiae deletion strains, locus YAL013W, strain DEP1, stronger effect = lower value
# [2] = S. cerevisiae deletion strains, locus YBR229C, strain ROT2, stronger effect = lower value
# [3] = S. cerevisiae deletion strains, locus YDL101C, strain DUN1, stronger effect = lower value
# [4] = S. cerevisiae deletion strains, locus YDR150W, strain NUM1, stronger effect = lower value
# [5] = S. cerevisiae deletion strains, locus YEL061C, strain CIN8, stronger effect = lower value
# [6] = S. cerevisiae deletion strains, locus YGR078C, strain PAC10, stronger effect = lower value
# [7] = S. cerevisiae deletion strains, locus YGR229C, strain SMI1, stronger effect = lower value
# [8] = S. cerevisiae deletion strains, locus YHR030C, strain SLT2, stronger effect = lower value
# [9] = S. cerevisiae deletion strains, locus YHR087W, strain rtc3, stronger effect = lower value
# [10] = S. cerevisiae deletion strains, locus YJL187C, strain SWE1, stronger effect = lower value
# [11] = S. cerevisiae deletion strains, locus YJR043C, strain POL32, stronger effect = lower value
# [12] = S. cerevisiae deletion strains, locus YJR075W, strain HOC1, stronger effect = lower value
# [13] = S. cerevisiae deletion strains, locus YLR039C, strain RIC1, stronger effect = lower value
# [14] = S. cerevisiae deletion strains, locus YLR058C, strain SHM2 (second series), stronger effect = lower value
# [15] = S. cerevisiae deletion strains, locus YLR085C, strain ARP6, stronger effect = lower value
# [16] = S. cerevisiae deletion strains, locus YLR262C, strain YPT6, stronger effect = lower value
# [17] = S. cerevisiae deletion strains, locus YML094W, strain GIM5, stronger effect = lower value
# [18] = S. cerevisiae deletion strains, locus YMR219W, strain ESC1, stronger effect = lower value
# [19] = S. cerevisiae deletion strains, locus YMR263W, strain SAP30, stronger effect = lower value
# [20] = S. cerevisiae deletion strains, locus YMR307W, strain GAS1, stronger effect = lower value
# [21] = S. cerevisiae deletion strains, locus YNL153C, strain GIM3, stronger effect = lower value
# [22] = S. cerevisiae deletion strains, locus YNL298W, strain CLA4 (second series), stronger effect = lower value
# [23] = S. cerevisiae deletion strains, locus YNL322C, strain KRE1, stronger effect = lower value
# [24] = S. cerevisiae deletion strains, locus YNR030W, strain Alg12, stronger effect = lower value
# [25] = S. cerevisiae deletion strains, locus YPL055C, strain LGE1, stronger effect = lower value
# [26] = S. cerevisiae deletion strains, locus YPL241C, strain CIN2, stronger effect = lower value
# [27] = S. cerevisiae deletion strains, locus YPR135W, strain CTF4, stronger effect = lower value
# [28] = S. cerevisiae strains, strain wild type, stronger effect = lower value
# [29] = S. cerevisiae deletion strains, locus YCL061C, strain MRC1, stronger effect = lower value
compound,measurement,setting,value
FC(F)(F)c1cc(Cl)c2nsnc2c1,normalized growth,[1],1
same,normalized growth,[2],0.993
same,normalized growth,[3],1.01
same,normalized growth,[4],1
same,normalized growth,[5],0.99
same,normalized growth,[6],0.997
same,normalized growth,[7],1
same,normalized growth,[8],1.02
same,normalized growth,[9],1.01
same,normalized growth,[10],0.99
same,normalized growth,[11],0.998
same,normalized growth,[12],0.985
same,normalized growth,[13],0.991
same,normalized growth,[14],0.993
same,normalized growth,[15],1.01
same,normalized growth,[16],0.974
same,normalized growth,[17],1.06
same,normalized growth,[18],1
same,normalized growth,[19],1
same,normalized growth,[20],1.01
same,normalized growth,[21],0.996
same,normalized growth,[22],0.993
same,normalized growth,[23],0.995
same,normalized growth,[24],1.01
same,normalized growth,[25],1.03
same,normalized growth,[26],1.08
same,normalized growth,[27],1.03
same,normalized growth,[28],0.987
O=S(=O)(c1ccc(Cl)cc1)c1cc(C(F)(F)F)cc(C(F)(F)F)c1,normalized growth,[1],0.978
same,normalized growth,[2],0.983
same,normalized growth,[29],1
same,normalized growth,[3],1.01
same,normalized growth,[4],1.01
same,normalized growth,[5],0.963
same,normalized growth,[6],0.988
same,normalized growth,[7],0.98
same,normalized growth,[8],0.988
same,normalized growth,[9],0.986
same,normalized growth,[10],0.984
same,normalized growth,[11],0.989
same,normalized growth,[12],0.957
same,normalized growth,[13],0.954
same,normalized growth,[14],0.987
same,normalized growth,[15],0.935
same,normalized growth,[16],0.964
same,normalized growth,[17],0.978
same,normalized growth,[18],0.974
same,normalized growth,[19],1
same,normalized growth,"S. cerevisiae deletion strains, locus YNL128W, strain TEP1, stronger effect = lower value",0.972
same,normalized growth,[21],1.01
same,normalized growth,[22],1.03
same,normalized growth,[23],0.952
same,normalized growth,[24],0.955
same,normalized growth,"S. cerevisiae deletion strains, locus YOL006C, strain TOP1, stronger effect = lower value",0.97
same,normalized growth,[25],1.03
same,normalized growth,[26],0.992
same,normalized growth,[27],1.08
same,normalized growth,[28],0.976
O=S(=O)(NCc1ccc(F)cc1F)c1cccc(C(F)(F)F)c1,normalized growth,[1],0.969
same,normalized growth,[2],0.98
same,normalized growth,[29],0.972
same,normalized growth,[3],0.985
same,normalized growth,"S. cerevisiae deletion strains, locus YDL134C, strain PPH21, stronger effect = lower value",0.894 (active)
same,normalized growth,[4],0.911
same,normalized growth,[5],0.988
same,normalized growth,[6],0.976
same,normalized growth,[7],0.98
same,normalized growth,[8],0.946
same,normalized growth,[9],0.978
same,normalized growth,[10],0.972
same,normalized growth,[11],0.984
same,normalized growth,[12],0.947
same,normalized growth,"S. cerevisiae deletion strains, locus YKL190W, strain CNB1, stronger effect = lower value",0.977
same,normalized growth,[13],0.884
same,normalized growth,[14],0.979
same,normalized growth,[15],0.954
same,normalized growth,[16],0.844
same,normalized growth,[17],0.962
same,normalized growth,[18],0.979
same,normalized growth,[19],0.979
same,normalized growth,[20],0.899
same,normalized growth,[21],1.01
same,normalized growth,[22],0.968
same,normalized growth,[23],0.973
same,normalized growth,[24],0.986
same,normalized growth,[25],0.873
same,normalized growth,[26],0.982
same,normalized growth,[27],0.913
same,normalized growth,[28],0.98
